Each structure is given as a SMILES string. Calls of active or inactive are those of the source. Rule for the calls: active = hit-call score of the fitted dose curve at least 0.9, where 1 is the maximum; inactive = score below 0.9.

The nature of assay [1]: ATG_GRE_CIS: Attagene CIS-FACTORIAL HepG2 Assay for human Glucocorticoid Response Elements (GRE) (AID 2282947). To be noted: HepG2 GRE cis-reporter, Attagene multiplex mRNA; actives raise or lower the signal. Put shortly:
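Cells (HepG2) bearing transfected cis-promoter reporter transcription units were treated with chemical for 24 hours. Reporter mRNA was measured via RT-PCR with capillary electrophoresis, and activity was fitted in both directions relative to DMSO.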

Assay [2] in a line: ATG_ISRE_CIS: Attagene CIS-FACTORIAL HepG2 Assay for human Interferon Regulatory Factor 1 (IRF1) binding to an Interferon-Stimulated Response Element (ISRE) (AID 2282948). Particulars: HepG2 ISRE cis-reporter (Attagene), mRNA transcription readout; actives raise or lower the signal. The procedure, abridged:
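Signal reflects induction or loss of ISRE-linked reporter mRNA in transiently transfected HepG2 cells after a 24 h treatment, detected by fluorescent RT-PCR fragments on capillary electrophoresis and normalised to DMSO.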

The nature of assay [3]: ATG_M_32_CIS: Attagene CIS-FACTORIAL HepG2 Assay for M32 Transcription Factor (Internal Marker) (AID 2282949).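 Note: background control marker of the multiplexed CIS panel rather than a real target.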 To be noted: HepG2 Attagene cis-factorial M32 reporter, mRNA; actives raise or lower the signal. The procedure, abridged: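 HepG2 transfectants (cis-regulated reporter transcription units) dosed 24 h. Reporter mRNA by RT-PCR plus CE, analysed as gain or loss relative to DMSO.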

The nature of assay [4]: ATG_M_06_CIS: Attagene CIS-FACTORIAL HepG2 Assay for M06 Transcription Factor (Internal Marker) (AID 2282950). Particulars: HepG2 Attagene CIS-FACTORIAL M06 internal marker reporter; actives raise or lower the signal. The procedure, abridged:
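Cells (HepG2, transiently carrying cis-driven reporter units) receive chemical for 24 h before RNA isolation. Reporter cDNA is PCR-amplified, FAM-labelled by primer extension, HpaI-digested and sized on a capillary analyser.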

Assay [5] concerns the target Hypoxia-inducible factor 1-alpha (Homo sapiens) (UniProt Q16665). As to the kind of experiment: ATG_HIF1a_CIS: Attagene CIS-FACTORIAL HepG2 Assay for human Hypoxia Inducible Factor 1 (HIF1A) (AID 2282951). To be noted: HepG2 Attagene cis-factorial HIF1a reporter transcription; actives raise or lower the signal. Put shortly:
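Endogenous-TF cis reporter readout, human HepG2 cells, 24 h incubation; mRNA detected via RT-PCR and capillary electrophoresis fluorescence; DMSO-normalised bidirectional fitting.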

The target in assay [6] is Hepatocyte nuclear factor 6 (Homo sapiens) (UniProt Q9UBC0). Kind of assay: ATG_HNF6_CIS: Attagene CIS-FACTORIAL HepG2 Assay for human Hepatocyte Nuclear Factor 6 (HNF6) (AID 2282952). To be noted: HepG2 Attagene cis-factorial HNF6 reporter transcription; actives raise or lower the signal. Put shortly:
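Endogenous factor activity read in transiently transfected HepG2 via promoter-regulated reporter transcripts. RNA harvested 24 h post-dosing, reverse-transcribed, PCR-amplified, FAM-labelled, HpaI-digested and resolved by capillary electrophoresis; fitted in both directions against DMSO.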

The target in assay [7] is Heat shock factor protein 1 (Homo sapiens) (UniProt Q00613). Kind of assay: ATG_HSE_CIS: Attagene CIS-FACTORIAL HepG2 Assay for human Heat Shock Transcription Factor 1 (HSE) (AID 2282953). To be noted: HepG2 HSE cis-reporter, Attagene RNA transcription; actives raise or lower the signal. Put shortly: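 Liver-derived HepG2 cells carry transiently introduced multiple reporter units governed by cis promoters. Reporter RNA measured 24 h post-dose through reverse transcription, PCR amplification, fluorescent labelling and capillary electrophoresis, normalised to DMSO.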
Heat shock factor protein 1 (Homo sapiens), sequence (Q00613 whole entry, looked up): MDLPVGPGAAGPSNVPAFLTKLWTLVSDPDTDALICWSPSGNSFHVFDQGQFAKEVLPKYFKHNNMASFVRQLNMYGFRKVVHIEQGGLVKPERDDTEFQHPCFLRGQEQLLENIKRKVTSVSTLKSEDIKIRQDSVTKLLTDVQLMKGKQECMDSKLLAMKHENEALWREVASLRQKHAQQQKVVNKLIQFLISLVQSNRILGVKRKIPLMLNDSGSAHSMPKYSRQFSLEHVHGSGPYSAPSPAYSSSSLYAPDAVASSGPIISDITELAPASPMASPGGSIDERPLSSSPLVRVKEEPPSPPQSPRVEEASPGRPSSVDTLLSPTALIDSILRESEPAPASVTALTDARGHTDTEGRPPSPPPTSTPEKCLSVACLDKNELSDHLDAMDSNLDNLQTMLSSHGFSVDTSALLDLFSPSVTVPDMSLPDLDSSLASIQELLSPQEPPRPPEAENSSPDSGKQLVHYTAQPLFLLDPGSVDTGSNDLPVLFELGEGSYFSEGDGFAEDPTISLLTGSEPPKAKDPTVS

A short description of assay [8]: ATG_MRE_CIS: Attagene CIS-FACTORIAL HepG2 Assay for human Metal Responsive Element (MRE) (AID 2282954). To be noted: HepG2 MRE cis-reporter transcription, Attagene multiplex; actives raise or lower the signal. Put shortly: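 Cells were transfected with cis-promoter reporter transcription units, then dosed for 24 h. RNA was reverse-transcribed, amplified, fluorescently labelled and resolved by capillary electrophoresis, and activity was fitted in both directions relative to DMSO.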

Assay [9] has as its target Paired box protein Pax-6 (Homo sapiens) (UniProt P26367). As to the kind of experiment: ATG_Pax6_CIS: Attagene CIS-FACTORIAL HepG2 Assay for human Paired Box 6 (PAX6) (AID 2282956). Particulars: HepG2 CIS-FACTORIAL PAX6 reporter transcription, RNA readout; actives raise or lower the signal. The procedure, abridged:
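Values derive from bidirectional curve fitting of reporter mRNA signal relative to DMSO. HepG2 cells bearing transfected cis-regulated MRTUs were exposed for 24 h; transcripts were read by RT-PCR and capillary electrophoresis.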

Assay [10] can be described thus: ATG_PXRE_CIS: Attagene CIS-FACTORIAL HepG2 Assay for human Pregnane X Receptor Element (PXRE) (AID 2282957). To be noted: HepG2 Attagene CIS-FACTORIAL PXRE reporter, mRNA; actives raise or lower the signal. Put shortly:
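Reporter transcripts under endogenous PXR-responsive cis-regulation quantified from total RNA of transfected HepG2 cells 24 h post-dosing, via RT-PCR with fluorescent primer extension and capillary electrophoresis. Gain or loss of signal fitted against DMSO baseline.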

Assay [11] in a line: ATG_PPRE_CIS: Attagene CIS-FACTORIAL HepG2 Assay for human Peroxisome Proliferator-activated Response Element (PPRE) (AID 2282958). Particulars: HepG2 PPRE cis-element reporter, Attagene transcription factor profiling; actives raise or lower the signal. Put shortly:
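After human HepG2 hepatoma cells were transiently transfected with cis-promoter reporter constructs, they were exposed to test chemicals for 24 hours. Reporter RNA was then reverse-transcribed, PCR-amplified, FAM-labeled, HpaI-digested and quantified by capillary electrophoresis.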

Assay [12] can be described thus: ATG_Sox_CIS: Attagene CIS-FACTORIAL HepG2 Assay for human SRY-box transcription factor (SOX) (AID 2282960). To be noted: HepG2 Attagene cis-factorial SOX reporter, mRNA; actives raise or lower the signal. The procedure, abridged:
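Using transiently transfected HepG2 cells, reporter transcription driven by cis elements was assessed 24 h after dosing. Signal was fluorescence of capillary-separated RT-PCR products, with DMSO defining baseline activity.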

In assay [13] the target is Transcription factor Sp1 (Homo sapiens) (UniProt P08047). As to the kind of experiment: ATG_Sp1_CIS: Attagene CIS-FACTORIAL HepG2 Assay for human Specificity Protein 1 (Sp1) (AID 2282961). Particulars: HepG2 Sp1 cis-reporter transcription, actives raise or lower the signal. The procedure, abridged:
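After transient transfection of HepG2 cells with cis-promoter reporter units and 24 h chemical treatment, reporter transcripts were quantified by RT-PCR and capillary electrophoresis fluorescence. Gain- and loss-of-signal fitted against DMSO.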

A short description of assay [14]: ATG_SREBP_CIS: Attagene CIS-FACTORIAL HepG2 Assay for human Sterol Regulatory Element Binding (SREBP) (AID 2282962). Particulars: HepG2 Attagene cis-factorial SREBP reporter, mRNA; actives raise or lower the signal. The procedure, abridged:
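Values derive from bidirectional curve fitting with DMSO as baseline. The underlying measurement is reporter mRNA from cis-element-regulated units in transiently transfected HepG2, quantified by RT-PCR and capillary electrophoresis after 24 h exposure.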

The target of assay [15] is Signal transducer and activator of transcription 3 (Homo sapiens) (UniProt P40763). As to the kind of experiment: ATG_STAT3_CIS: Attagene CIS-FACTORIAL HepG2 Assay for human Signal Transducer and Activator of Transcription 3 (STAT3) (AID 2282963). Particulars: HepG2, Attagene cis-factorial STAT3 reporter transcription; actives raise or lower the signal. The procedure, abridged:
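HepG2, MRTU-transfected, 24 h dosing. RNA → RT → PCR → FAM label → HpaI → CE. Bidirectional fit vs DMSO.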

The nature of assay [16]: ATG_TA_CIS: Attagene CIS-FACTORIAL HepG2 Assay for human TA Basal Promoter (AID 2282964). Particulars: HepG2 Attagene CIS-factorial TA basal promoter reporter; actives raise or lower the signal. The procedure, abridged:
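Background internal-marker endpoint from a 52-component HepG2 cis-reporter panel. Cells treated 24 h; reporter transcripts quantified via RT-PCR and CE fluorescence against DMSO baseline.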

Assay [17] can be described thus: ATG_TCF_b_cat_CIS: Attagene CIS-FACTORIAL HepG2 Assay for human T-Cell-Factor with beta-catenin (TCF/b-cat) (AID 2282965). Particulars: HepG2 TCF/beta-catenin cis-reporter transcription, actives raise or lower the signal. Put shortly: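 HepG2 cells transiently transfected with multiple cis-promoter-regulated reporter transcription units, so endogenous transcription factor activity is measured. Reporter mRNA read 24 hours after dosing by RT-PCR, fluorescent labelling and capillary electrophoresis; bidirectional fitting against DMSO.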

Assay [18] in a line: ATG_PBREM_CIS: Attagene CIS-FACTORIAL HepG2 Assay for human Phenobarbital-responsive Enhancer Module (PBREM) (AID 2282955). Particulars: HepG2 PBREM cis-reporter, Attagene multiplexed transcription; actives raise or lower the signal. The procedure, abridged:
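Readout: reporter mRNA, fluorescent RT-PCR fragments separated by capillary electrophoresis. System: HepG2 transiently transfected with cis-regulated reporter units. Exposure: 24 h. Analysis: bidirectional, DMSO baseline.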

Assay [19] is described as follows: ATG_RORE_CIS: Attagene CIS-FACTORIAL HepG2 Assay for human RAR-related Orphan Receptor Element (RORE) (AID 2282959). To be noted: HepG2 Attagene cis-factorial RORE reporter, mRNA; actives raise or lower the signal. Put shortly:
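Measured here: transcript induction of a cis-regulated reporter in HepG2 cells transiently transfected via FuGene 6. After 24 h, RNA was processed by RT-PCR and fluorescent capillary electrophoresis; DMSO defined baseline activity.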

Signal transducer and activator of transcription 3 (Homo sapiens), sequence (P40763 whole entry, looked up): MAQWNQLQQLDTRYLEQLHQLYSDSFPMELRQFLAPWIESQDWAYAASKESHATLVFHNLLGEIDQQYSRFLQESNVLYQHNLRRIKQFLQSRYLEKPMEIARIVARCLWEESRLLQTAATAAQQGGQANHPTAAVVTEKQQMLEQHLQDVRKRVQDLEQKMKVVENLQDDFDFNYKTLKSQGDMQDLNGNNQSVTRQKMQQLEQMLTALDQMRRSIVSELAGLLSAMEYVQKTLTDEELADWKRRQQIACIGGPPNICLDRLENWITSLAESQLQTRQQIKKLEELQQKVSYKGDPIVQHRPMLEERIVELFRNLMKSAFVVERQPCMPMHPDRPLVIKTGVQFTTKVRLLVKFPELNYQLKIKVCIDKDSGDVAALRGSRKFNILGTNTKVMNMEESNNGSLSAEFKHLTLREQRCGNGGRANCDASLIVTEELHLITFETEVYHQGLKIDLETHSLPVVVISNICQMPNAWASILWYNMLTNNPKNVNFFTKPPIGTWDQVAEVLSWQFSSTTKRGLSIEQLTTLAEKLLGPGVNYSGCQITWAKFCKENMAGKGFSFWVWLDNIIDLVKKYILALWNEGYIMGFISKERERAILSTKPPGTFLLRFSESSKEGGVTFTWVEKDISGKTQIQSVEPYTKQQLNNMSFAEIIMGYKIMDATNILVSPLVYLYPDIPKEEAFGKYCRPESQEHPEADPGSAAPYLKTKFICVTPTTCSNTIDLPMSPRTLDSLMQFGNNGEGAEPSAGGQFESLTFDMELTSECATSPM
Hepatocyte nuclear factor 6 (Homo sapiens), sequence (Q9UBC0 whole entry, looked up): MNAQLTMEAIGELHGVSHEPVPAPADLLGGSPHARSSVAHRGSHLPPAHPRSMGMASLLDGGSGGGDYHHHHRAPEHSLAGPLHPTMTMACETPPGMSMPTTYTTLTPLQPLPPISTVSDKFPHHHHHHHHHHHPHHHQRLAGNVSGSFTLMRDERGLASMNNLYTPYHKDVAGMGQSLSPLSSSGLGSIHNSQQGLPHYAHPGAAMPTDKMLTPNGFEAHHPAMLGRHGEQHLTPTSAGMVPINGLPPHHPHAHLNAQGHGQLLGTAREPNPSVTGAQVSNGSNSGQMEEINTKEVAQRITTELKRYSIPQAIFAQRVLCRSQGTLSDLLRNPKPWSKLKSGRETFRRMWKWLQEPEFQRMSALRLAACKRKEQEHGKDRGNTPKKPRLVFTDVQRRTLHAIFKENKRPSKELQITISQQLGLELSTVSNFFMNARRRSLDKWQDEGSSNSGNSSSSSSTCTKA
Hypoxia-inducible factor 1-alpha (Homo sapiens), sequence (Q16665 whole entry, looked up): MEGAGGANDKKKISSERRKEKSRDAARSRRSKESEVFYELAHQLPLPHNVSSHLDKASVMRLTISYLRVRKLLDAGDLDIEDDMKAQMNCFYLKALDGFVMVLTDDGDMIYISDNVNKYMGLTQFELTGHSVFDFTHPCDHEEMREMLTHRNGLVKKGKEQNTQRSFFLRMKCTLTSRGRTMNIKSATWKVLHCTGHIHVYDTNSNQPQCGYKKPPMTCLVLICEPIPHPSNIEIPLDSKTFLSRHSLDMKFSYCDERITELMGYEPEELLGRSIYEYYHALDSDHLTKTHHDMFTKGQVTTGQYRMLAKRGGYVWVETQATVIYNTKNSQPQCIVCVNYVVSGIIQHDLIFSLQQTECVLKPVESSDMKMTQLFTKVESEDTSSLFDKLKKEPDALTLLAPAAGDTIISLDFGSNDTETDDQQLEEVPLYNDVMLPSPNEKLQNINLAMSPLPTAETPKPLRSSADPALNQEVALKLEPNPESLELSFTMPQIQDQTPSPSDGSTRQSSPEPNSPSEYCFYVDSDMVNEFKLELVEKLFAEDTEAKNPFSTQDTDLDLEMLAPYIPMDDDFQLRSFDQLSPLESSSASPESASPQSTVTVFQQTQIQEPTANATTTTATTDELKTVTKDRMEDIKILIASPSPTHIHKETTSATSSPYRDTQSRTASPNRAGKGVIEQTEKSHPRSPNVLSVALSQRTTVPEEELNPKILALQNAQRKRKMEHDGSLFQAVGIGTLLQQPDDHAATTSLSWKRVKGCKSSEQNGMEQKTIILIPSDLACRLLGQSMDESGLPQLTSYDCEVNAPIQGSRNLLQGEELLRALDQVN
Transcription factor Sp1 (Homo sapiens), sequence (P08047 whole entry, looked up): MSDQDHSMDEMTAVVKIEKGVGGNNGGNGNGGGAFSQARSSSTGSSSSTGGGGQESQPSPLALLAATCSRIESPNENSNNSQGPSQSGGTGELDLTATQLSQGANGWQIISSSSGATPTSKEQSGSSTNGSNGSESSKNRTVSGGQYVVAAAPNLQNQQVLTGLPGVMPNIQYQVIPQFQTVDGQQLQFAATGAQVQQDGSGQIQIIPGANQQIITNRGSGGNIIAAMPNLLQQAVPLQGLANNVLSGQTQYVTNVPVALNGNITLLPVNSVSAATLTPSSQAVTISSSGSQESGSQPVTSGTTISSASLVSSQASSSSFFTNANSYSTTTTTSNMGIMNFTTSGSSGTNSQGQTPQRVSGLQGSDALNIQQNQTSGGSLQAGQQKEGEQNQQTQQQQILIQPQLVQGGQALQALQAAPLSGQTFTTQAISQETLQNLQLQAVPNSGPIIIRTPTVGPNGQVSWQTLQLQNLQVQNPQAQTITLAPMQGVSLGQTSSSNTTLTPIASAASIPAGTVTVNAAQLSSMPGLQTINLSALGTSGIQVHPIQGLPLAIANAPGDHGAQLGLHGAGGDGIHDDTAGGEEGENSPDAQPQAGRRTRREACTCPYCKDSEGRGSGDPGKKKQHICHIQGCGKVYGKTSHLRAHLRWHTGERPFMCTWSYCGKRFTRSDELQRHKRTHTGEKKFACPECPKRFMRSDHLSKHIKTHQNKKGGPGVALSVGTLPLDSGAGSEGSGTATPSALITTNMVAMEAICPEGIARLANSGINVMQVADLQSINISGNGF
Paired box protein Pax-6 (Homo sapiens), sequence (P26367 whole entry, looked up): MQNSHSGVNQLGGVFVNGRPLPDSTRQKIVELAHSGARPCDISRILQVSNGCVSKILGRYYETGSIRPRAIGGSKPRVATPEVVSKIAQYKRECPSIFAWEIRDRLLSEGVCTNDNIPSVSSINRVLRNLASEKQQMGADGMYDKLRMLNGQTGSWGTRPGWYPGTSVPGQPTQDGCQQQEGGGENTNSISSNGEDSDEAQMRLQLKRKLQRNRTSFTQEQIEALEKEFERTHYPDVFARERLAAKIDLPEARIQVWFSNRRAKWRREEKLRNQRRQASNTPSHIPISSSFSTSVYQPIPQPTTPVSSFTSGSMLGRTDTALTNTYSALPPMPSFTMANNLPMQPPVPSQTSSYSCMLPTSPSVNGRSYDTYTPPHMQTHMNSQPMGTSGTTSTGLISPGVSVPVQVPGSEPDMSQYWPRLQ

Consider `COCCOC(=O)c1ccccc1C(=O)OCCOC`, for which the compound was classed as inactive in assay [1], in [2], in [3], in [4], in [5] and in assay [6]. Further, the result in [7], in [8], in assay [9], in assay [11], in [12] and in assay [13] was inactive. The call in [14], in [15], in [16] and in [17] was inactive. For the same compound, in assay [10], the concentration at half-maximal activity (AC50) (in general, the concentration at which the activity in the assay is half-maximal) was 120 µM (active).
Regarding `CCCOC(=O)c1c(Cl)c(Cl)c(Cl)c(Cl)c1C(=O)OCCC`, the result in assay [1], in [3], in assay [4], in [5], in assay [6] and in assay [7] was inactive. Moreover, the compound was called inactive in assay [11], in [12], in [15], in assay [16] and in [17]. Besides, the AC50 in [2] is 62.1 µM (active); in assay [8], 162 µM (active); in [10], 1.64 µM (active); in assay [13], 67.1 µM (active); in [14], 100 µM (active).
Consider `O=c1[nH]c(=O)c2cn[nH]c2[nH]1`, for which the result in [1], in [2], in assay [3], in assay [4], in assay [5] and in assay [6] was inactive. For the same compound, the call in assay [7], in assay [8], in assay [9], in [10], in assay [11] and in assay [12] was inactive. The result in assay [13], in assay [14], in assay [15] and in [17] was inactive.
On to `c1ccc2cc(Nc3ccc(Nc4ccc5ccccc5c4)cc3)ccc2c1`, for which the result in assay [1], in assay [2], in [3], in [4], in assay [6] and in assay [7] was inactive. Besides, the compound was called inactive in assay [8], in assay [18], in assay [10], in assay [11], in assay [12] and in assay [13]. In addition, the call in assay [14], in assay [15], in [16] and in assay [17] was inactive. The AC50 in assay [19] was 5.31 µM (active).
As for `N[C@@H](Cc1cc(I)c(Oc2cc(I)c(O)c(I)c2)c(I)c1)C(=O)O`, the call in [1], in assay [2], in assay [3], in assay [4], in assay [6] and in assay [7] was inactive. Moreover, the outcome in [9], in [12], in [13], in [15] and in assay [17] was inactive. For the same compound, the AC50 in [5] is 18.9 µM (active); in assay [8] it was 27.8 µM (active); in [10], 6.42 µM (active); in assay [11], 22.1 µM (active); in assay [14], 22.7 µM (active).
Take `CC1(C)CCC[C@]2(C)[C@H]3CCO[C@]3(C)CC[C@@H]12`: the outcome in assay [1], in assay [2], in assay [3], in assay [4], in [6] and in assay [8] was inactive. In addition, the result in assay [18], in assay [11], in [12], in [13], in [15] and in assay [16] was inactive. For the same compound, the result in assay [17] was inactive. For the same compound, the concentration at half-maximal activity (AC50) in assay [7] was 178 µM (active); in assay [10], 7.46 µM (active); in assay [19], 100 µM (active); in [14] it was 145 µM (active).
As for `COc1ccc(CCN2CCC(Nc3nc4ccccc4n3Cc3ccc(F)cc3)CC2)cc1`, the result in [1], in assay [2], in [3], in [4], in assay [6] and in assay [7] was inactive. Besides, the compound was classed as inactive in [8], in assay [18], in [9], in assay [10], in assay [11] and in [19]. The outcome in assay [12], in [13], in assay [15] and in [17] was inactive. Besides, the AC50 in [14] is 2.12 µM (active).

The values above are taken from PubChem BioAssay (EPA / NIEHS).
